Most compounds without a hit are left out; they make up all but 2.9% or so of the library.
pPAFAH FP inh: pPAFAH (human) enzyme inhibition | Q13093 | recombinant pPAFAH, FP-rhodamine probe fluorescence polarization | inhibition, % at 3.39 µM | 1.5% of 330,000 active | AID 463082;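 active means inhibition above the mean inhibition across the screen plus 3 SD, cut at about 25% in these data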;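 further: inhibitors block binding of the rhodamine activity-based probe so polarization drops; 0% = enzyme with DMSO and 100% = wells lacking pPAFAH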
Target sequence (Q13093 whole entry, looked up): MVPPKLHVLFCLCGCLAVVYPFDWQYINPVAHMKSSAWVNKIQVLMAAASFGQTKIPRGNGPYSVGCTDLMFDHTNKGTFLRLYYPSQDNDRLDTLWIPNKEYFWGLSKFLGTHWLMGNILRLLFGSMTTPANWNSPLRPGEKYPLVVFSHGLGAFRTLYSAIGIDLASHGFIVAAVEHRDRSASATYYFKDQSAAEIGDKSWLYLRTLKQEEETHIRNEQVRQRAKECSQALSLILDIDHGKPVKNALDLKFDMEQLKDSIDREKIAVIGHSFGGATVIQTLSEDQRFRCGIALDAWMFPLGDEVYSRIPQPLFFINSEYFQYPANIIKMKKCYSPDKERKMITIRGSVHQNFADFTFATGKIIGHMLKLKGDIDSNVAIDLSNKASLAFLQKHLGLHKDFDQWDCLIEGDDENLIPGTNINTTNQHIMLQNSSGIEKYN
PAFAH2 inh: inhibitors of human PAFAH2. inhibition, % at 3.39 µM. AID 492956. 0.99% of 340,000 active. Q99487. recombinant PAFAH2, FP-rhodamine activity probe, fluorescence polarization;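 active means inhibition above the mean over all tested compounds plus 3 SD, cut at about 30% in these data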;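 further: inhibitors block probe labeling of enzyme so polarization drops; 0% = enzyme with DMSO and 100% = wells lacking PAFAH2 protein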
PAFAH1B2 FP inh: PAFAH1B2 (human) inhibition | 1.2% of 340,000 active | inhibition, % at 3.39 µM | recombinant PAFAH1B2, FP-rhodamine activity probe, fluorescence polarization | P68402;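 active means inhibition above the mean of all tested compounds plus 3 SD, cut at about 24% in these data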;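 further: 0% = enzyme with DMSO and 100% = wells lacking PAFAH1B2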
Fam108B inh: blocks mouse Fam108B hydrolase in RBBP9 counter-screen. inhibition, % at 9.51 µM. 0.33% of 300,000 active. AID 1947. recombinant Fam108B, FP-Rh probe fluorescence polarization;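 active means inhibition above the screen mean inhibition plus 3 SD, computed separately per campaign, cut at about 18% in these data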;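 further: inhibitors lower polarization as less probe binds the enzyme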
PME-1 inh: PME-1 (human) inhibition | AID 2130 | 0.53% of 320,000 active | Q9Y570 | recombinant PME-1, FP-Rh probe fluorescence polarization | inhibition, % at 5.9 µM;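 active means inhibition above the campaign mean of all compounds plus 3 SD, cut at about 26% in these data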;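 further: competitive labeling of PME-1 active site by serine hydrolase directed probe; 0% = PME-1 with DMSO and 100% = wells lacking PME-1 enzyme; inhibitors block probe labeling so polarization falls and inhibition rises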
PAFAH1B3 inh: inhibitors of human PAFAH1B3; AID 492972; inhibition, % at 3.39 µM; 0.28% of 340,000 active; Q15102; recombinant PAFAH1B3, FP-rhodamine probe, fluorescence polarization;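 active means inhibition above the screen-wide average of all tested compounds plus 3 SD, cut at about 25% in these data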;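 further: 0% = enzyme with DMSO only and 100% = wells lacking PAFAH1B3 protein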
Target sequence (Q15102 whole entry, looked up): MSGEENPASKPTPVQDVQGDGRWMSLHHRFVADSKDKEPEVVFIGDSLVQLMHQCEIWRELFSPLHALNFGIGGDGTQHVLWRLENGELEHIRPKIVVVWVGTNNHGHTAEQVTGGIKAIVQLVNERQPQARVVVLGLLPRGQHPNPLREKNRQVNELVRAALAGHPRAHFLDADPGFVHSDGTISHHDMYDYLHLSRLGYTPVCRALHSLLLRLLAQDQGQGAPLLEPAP
PAFAH2 FP conf: confirmation of human PAFAH2 inhibitors. shares compounds with PAFAH2 inh. recombinant PAFAH2, FP-rhodamine activity probe, fluorescence polarization. inhibition, % at 3.39 µM. 65% of 2,300 active. AID 493030;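 active means mean inhibition over three repeats above a set limit taken from the earlier primary screen, cut at about 30% in these data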;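 further: inhibitor blocks binding of rhodamine activity probe so polarization falls; 0% = enzyme with DMSO and 100% = wells lacking PAFAH2 protein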
Starred values were filed as active, the others as inactive; · = not tested or not shown.

SMILES | pPAFAH FP inh | PAFAH2 inh | PAFAH1B2 FP inh | Fam108B inh | PME-1 inh | PAFAH1B3 inh | PAFAH2 FP conf
Cc1ccc(S(=O)(=O)N2CCCCC2)cc1NC(=O)COC(=O)Cc1cccc2ccccc12 | 0 | -10 | 2 | -18 | 0 | -2 | ·
C/C=C/C(=O)OCC(=O)Nc1ccc(C)c(S(=O)(=O)N(C)C)c1 | 4 | 57* | 7 | -5 | -6 | 1 | 48*
CC(C(=O)N1CCOCC1)(c1ccccc1)c1ccccc1 | -2 | 7 | 3 | -2 | 1 | 2 | ·
CCC(C(=O)NCCCc1ccccc1)c1ccccc1 (stereo not given) | 2 | 3 | -1 | 9 | -3 | 0 | ·
C=CCNC(=O)c1onc(CSc2ccccc2CC)c1C(=O)O | 3 | 49* | 11 | -3 | -1 | 3 | 36*
CCN(CC)CCCNC(=O)Cn1cnc2ccc(S(=O)(=O)N3CCC(C)CC3)cc2c1=O | 0 | 4 | 7 | 0 | 2 | 8 | ·
CC(C)=CC(=O)OCC(=O)Nc1cc(C)cc(C)c1 | 9 | 81* | 3 | -3 | 7 | 11 | 85*
Oc1ccccc1/C=N/Nc1nc2ccccc2o1 | 3 | 29 | 9 | 5 | 21 | 9 | ·
CCN(CC)c1ccc(S(=O)(=O)N2CCOCC2)cc1NS(C)(=O)=O | -9 | · | · | 2 | 2 | · | ·
O=C(O)c1oc2ccccc2c1CSc1ccccn1 | 4 | 2 | 4 | -3 | 1 | 0 | ·
COc1ccc(C(=O)OCC(=O)NC(C)CCc2ccccc2)cc1 (stereo not given) | 8 | 75* | 7 | 6 | 3 | 7 | 68*
CCOC(=O)c1cc(-c2cccnc2)nn1-c1ccccc1 | -1 | 1 | 1 | -1 | -2 | 18 | ·
O=C(COC(=O)c1cccc(S(=O)(=O)N2CCc3ccccc32)c1)NCc1ccco1 | 13 | 33* | 5 | -2 | 1 | 8 | 20
CCCOc1ccc(NC(=O)C2CC(=O)N(C(C)C)C2)cc1 (stereo not given) | 8 | 2 | 5 | 0 | -2 | 3 | ·
COc1cc(C(C)=O)ccc1OCC(=O)NCCCn1nc(C)cc1C | 5 | 1 | 3 | · | · | 9 | ·
CCOc1ncccc1C(=O)OCC(=O)Nc1ccc(C)c(S(=O)(=O)N2CCOCC2)c1 | 13 | 75* | -5 | -2 | 7 | 9 | 76*
O=C(COc1ccc(Cl)cc1)OCC(=O)N1CCCC1 | 16 | 37* | 5 | -1 | 9 | 10 | 21
CCN(CC)S(=O)(=O)c1ccc(O)c(C(=O)OCC(=O)N2c3ccccc3CC2C)c1 (stereo not given) | 16 | 75* | 16 | -5 | 6 | 2 | 75*
Nc1cc(C(F)(F)F)ccc1NCCc1ccccn1 | 7 | 64* | 6 | 4 | 10 | 5 | 52*
O=C(O)c1cccc(N2C(=O)c3cccc4cccc(c34)C2=O)c1 | · | 2 | 7 | · | · | 8 | ·
CCc1c(C)sc(NC(=O)c2ccco2)c1C(=O)N1CCCCC1 | 4 | -6 | -1 | -4 | -2 | 1 | ·
O=C(OCc1nc2ccccc2c(=O)[nH]1)c1cccs1 | 2 | 42* | -5 | 3 | -3 | 1 | 29
Cc1ccc(-n2ncc3c2CCCC3NC(=O)c2ocnc2C)cc1C (stereo not given) | 4 | 3 | 2 | -2 | 3 | 6 | ·
CN(C)S(=O)(=O)c1cccc(NC(=O)COc2cccc3ccccc23)c1 | · | -11 | -1 | · | · | 7 | ·
CCN(CC)c1ccc(/C=N/n2c(-c3ccccc3Br)n[nH]c2=S)cc1 | 17 | 31* | 9 | -3 | 2 | 1 | 10
SMILES | pPAFAH FP inh | PAFAH2 inh | PAFAH1B2 FP inh | Fam108B inh | PME-1 inh | PAFAH1B3 inh | PAFAH2 FP conf
CC(C)COc1ccc(C(=O)OCC(=O)NCc2cccs2)cc1 | 13 | 41* | 4 | · | · | 9 | 37*
O=C(CN1N=C(c2ccc(Cl)cc2)CCC1=O)NCc1cccnc1 | 1 | -3 | 5 | 3 | 3 | 7 | ·
CCOC(=O)c1c(C)n(-c2ccc(C)cc2)c2c(C(C(C)=O)C(=O)O)c(Br)c(O)c(O)c12 (stereo not given) | 18 | 81* | -3 | 15 | -1 | -5 | 75*
O=C(COC(=O)CC1CCCC1)Nc1ccc(Br)cc1F | 22 | 47* | -1 | · | · | -2 | 41*
CCOC(=O)c1sc(=S)n(-c2ccccc2)c1N(C(C)=O)C(C)=O | 3 | 35* | 0 | -1 | 4 | -4 | 18
Cn1cccc1C(=O)NCC(c1ccco1)N1CCCCC1 (stereo not given) | -4 | -2 | -1 | -6 | -5 | -2 | ·
Cc1ccc(N2CCN(C(=O)N3CCOCC3)CC2)cc1C | 1 | -4 | 3 | -1 | -2 | -3 | ·
O=C(Cn1ncc2c([nH]c3ccccc32)c1=O)N1CCN(c2ccc(F)cc2)CC1 | 3 | 1 | 2 | -2 | -1 | 3 | ·
Cc1noc(C)c1COc1ccc(C(=O)OCC(=O)NC2CCCCC2C)cc1 (stereo not given) | 15 | 77* | 4 | 1 | 5 | 1 | 82*
CC(NS(=O)(=O)c1ccc(N)cc1)C1CC2CCC1C2 (stereo not given) | 5 | -3 | 20 | -3 | 2 | 5 | ·
CCCCCCCOC(=O)c1ccc(OC(=O)c2cccnc2)cc1 | 5 | 47* | 16 | 0 | -2 | 6 | 32*
O=C(COC(=O)C1=COCCO1)Nc1cccc(Oc2ccccc2)c1 | 4 | 90* | 5 | -3 | 0 | 10 | 74*
Cc1cc(C)c(S(=O)(=O)/N=C2\C=C(NS(=O)(=O)c3ccccc3)C(=O)c3ccccc32)c(C)c1 | 1 | 4 | 0 | -4 | -15 | -5 | ·
COC(=O)c1c(NC(=O)/C=C/c2ccc3c(c2)OCO3)sc(C)c1C | 3 | 0 | 2 | 0 | -2 | -19 | ·
CN(C)S(=O)(=O)c1cccc(NC(=O)COC(=O)/C=C/c2ccco2)c1 | 3 | 55* | 3 | 1 | -1 | 2 | 47*
Cc1sc2nc(CN(Cc3ccccc3)C(=O)NC3CCCCC3)[nH]c(=O)c2c1C | 3 | -3 | -3 | -8 | -4 | 3 | ·
CN(C)CCn1cnc2c1c(=O)[nH]c(=O)n2Cc1ccccc1 | -1 | -13 | 0 | -3 | -3 | 8 | ·
CCN(CC)c1ccc(S(=O)(=O)N2CCOCC2)cc1NC(=O)COC(=O)/C=C/c1ccc(C)o1 | 19 | 38* | -1 | -3 | 22 | 2 | 40*
CC(=O)N(Cc1cc2ccccc2[nH]c1=O)c1ccc(C)cc1 | -3 | 0 | 10 | 8 | -1 | 9 | ·
O=C(/C=C/c1ccc(Cl)cc1Cl)c1ccc[nH]1 | 5 | -10 | -4 | -4 | -3 | 4 | ·
CCOC(=O)C1C(=O)N(C(=O)c2ccc(OC)cc2)CC1c1ccccc1 (stereo not given) | 18 | 95* | 1 | 0 | 9 | 11 | 75*
